RORg inh: inhibitors of mouse ROR gamma transcriptional activity; Drosophila S2 Gal4-RORgamma UAS-luciferase reporter, 20 h; Potency, µM (series often up to 53.6 µM), for inactives: at the top dose activity change, negative = inhibition, hits mostly inhibitors; 5.4% of 310,000 active; AID 2551; further: potency means the concentration at half of the fitted maximal effect; nearly all actives have a fitted effect of over 60% in size
Target sequence (P51450 whole entry, looked up, the tested form may be a part): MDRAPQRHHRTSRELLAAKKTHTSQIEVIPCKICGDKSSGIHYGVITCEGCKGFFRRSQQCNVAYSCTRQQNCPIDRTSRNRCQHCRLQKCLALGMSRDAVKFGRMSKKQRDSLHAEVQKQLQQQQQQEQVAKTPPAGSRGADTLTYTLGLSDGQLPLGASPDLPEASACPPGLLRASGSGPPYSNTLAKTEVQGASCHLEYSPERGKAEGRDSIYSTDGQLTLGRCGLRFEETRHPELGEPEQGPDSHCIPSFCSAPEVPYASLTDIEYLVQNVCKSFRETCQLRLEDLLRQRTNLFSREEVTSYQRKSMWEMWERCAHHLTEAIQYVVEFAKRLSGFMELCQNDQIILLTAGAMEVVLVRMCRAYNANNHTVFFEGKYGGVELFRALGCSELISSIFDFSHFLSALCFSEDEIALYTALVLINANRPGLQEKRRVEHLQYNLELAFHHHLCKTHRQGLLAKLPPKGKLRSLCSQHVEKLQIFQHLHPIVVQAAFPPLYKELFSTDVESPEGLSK
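ROR gamma transcriptional activity was tracked as Gal4-UAS luciferase output in stably transfected Drosophila Schneider cells, with compound added 1 hr before 700 uM copper sulfate induction and a 20 hr ambient-temperature incubation.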
IL1B secr inh: blocks inflammasome-driven IL-1 beta release. activity change, % at 57.5 µM. THP-1 LPS/ATP IL-1B secretion, AlphaLISA, 16 h; hits give low values. 4.7% of 360,000 active; in the data active means activity change below about -50%; inconclusive means mostly about -30% to -49%
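Secreted IL-1B measured by AlphaLISA bead assay after 16 h compound exposure of THP-1 cells; compounds (final up to 57.5 uM) added 1 h before LPS (250 ng/mL) and ATP (1.25 mM) stimulation; lower signal means less secretion.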
LDHA block: inhibitors of human lactate dehydrogenase A. P00338. purified LDHA, NADH/diaphorase-resazurin fluorescence; hits give low values. activity change, % (values are at about 110 or 230 µM). 0.15% of 480,000 active. AID 1347041; in the data active means activity change below about -30%; inconclusive means mostly about -25% to -30%;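 further: plate controls were DMSO wells for no effect and wells without enzyme for full effect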
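Resorufin fluorescence (ex540/em590), read at 0 and 20 min after diaphorase/resazurin addition, reports the NADH left after a 5 min room-temperature reaction of 2 nM human LDH5 with 0.06 mM NADH and 0.2 mM pyruvate.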
TDP1 cell CPT: growth inhibition of DT40 Tdp1-/-;hTDP1 cells with camptothecin (screen for TDP1 inhibitors) | chicken DT40 Tdp1-/-;hTDP1 cells + 20 nM CPT, ATP luminescence, 48 h | Potency, µM (doses to about 46.2 µM), for the others: top-dose activity change, negative = growth inhibition, most hits filed as inhibitors | 12% of 420,000 active; further: potency means the concentration at half of the fitted maximal effect; nearly all actives have a fitted effect of over 55% in size
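Chicken DT40 Tdp1-/- cells complemented with human TDP1, 400 cells/well, exposed to compounds plus 20 nM camptothecin for at least 48 h at 37 C; viability read as ATP content by CellTiter-Glo luminescence.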
Gal4-VP16 FLuc: counter-screen for ROR gamma inhibitors: Gal4-VP16 reporter. Potency, µM (series often up to 53.6 µM), inactives show at the top dose activity, negative = inhibition, hits mostly inhibitors. Drosophila S2 Gal4-VP16 UAS-luciferase, luminescence, 20 h. 3.5% of 310,000 active. AID 2546;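 further: Gal4-VP16 expression switched on by copper sulfate through the metallothionein promoter; potency means the concentration at half of the fitted maximal effect; nearly all actives have a fitted effect of over 50% in size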
DT40 TDP1 no CPT: qHTS for Inhibitors of human tyrosyl-DNA phosphodiesterase 1 (TDP1): qHTS in cells in absence of CPT. DT40 Tdp1-/- hTDP1 cells, no CPT, ATP luminescence, 48 h. Potency, µM (titrated, usually from 46.2 µM), for the others: top-dose activity change, negative = growth inhibition, usual class: inhibitors. 15% of 420,000 active. AID 686978, 2013; further: potency means the concentration at half of the fitted maximal effect; nearly all actives have a fitted effect of over 55% in size
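Growth kinetics read by CellTiter-Glo luminescence after ≥48 hr at 37 °C. Cells: DT40 Tdp1-/- stably carrying human TDP1, 400 per well, compound exposure in the absence of CPT (DMSO vehicle).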
Active calls of the source: *; ? = inconclusive; nt = no result shown; [ ] = another dose, or the depositor's remark. The list is not random: actives were taken first. Their share in the collection is about 18%. Unless noted, the call rests on the fitted dose curve; in most records, active means well fitted curve in the direction sought with a large enough effect; inconclusive means small, poorly fitted or top-dose-only effect, or another doubt; inactive means no such curve, though single readings can be large; an effect the other way counts as inactive or inconclusive. Unless noted, on the % scale 0 is the no-effect control and ±100 the full control effect.

SMILES	RORg inh	IL1B secr inh	LDHA block	TDP1 cell CPT	Gal4-VP16 FLuc	DT40 TDP1 no CPT
O=S(=O)(Nc1ccccc1-c1n[nH]c(C2CC2)n1)c1cc(Cl)ccc1Cl	nt	nt	15	nt	nt	nt
COC(=O)[C@]12CCCCC=C1N(CCC1=CCCCC1)C(=O)[C@H](CC(=O)NCc1ccc(OC)c(OC)c1)C2	nt	-12	-1	?	nt	?
CC(=O)c1ccc(N2CCN(C(=O)CCCCn3c(=O)[nH]c4ccccc4c3=O)CC2)cc1	nt	nt	1	13µM*	nt	16µM*
CCCCN(C=O)c1c(CC)nc2ccc(C(=O)Nc3cc(-c4ccccc4)ccc3OC)cn12	nt	-70*	0	?	nt	16µM*
O=C(NCCc1ccccc1)c1ccccc1NC(=O)C1CC=CCC1C(=O)O (stereo not drawn)	-15%	32	-5	15µM*	-3%	16µM*
Brc1ccc(-c2nc(-c3ccc4c(c3)OCO4)no2)o1	nt	nt	6	nt	nt	nt
COc1cc(Nc2c3c(nc4ccccc24)CCCC3)cc(OC)c1OC	11µM*	?	6	?	9%	?
O=C(NCc1ccc2c(c1)OCO2)OCc1ccccc1	nt	?	2	-5%	nt	-19%
COC(=O)C1=COC(C)C2CN3CCc4c([nH]c5cc(OC)c(OC)cc45)C3CC12 (stereo not drawn)	2%	-22	-9	?	-5%	?
O=C(O)CNS(=O)(=O)c1cccc(C(=O)/C=C/c2ccccc2Cl)c1	nt	nt	1	nt	nt	nt
N#Cc1cc(C(=O)c2cc(Br)ccc2O)cn(Cc2ccccc2)c1=O	?	?	-11	?	?	21µM*
O=C(Nc1ccc(F)cc1F)c1ccc(-n2cccn2)nc1	33%	16	-3	?	-14%	?
COc1ccc(OC)c(NC(=O)C2CCCN2C(=O)C2CCC(C)CC2)c1 (stereo not drawn)	2%	55	3	?	7%	13µM*
O=C(/C=C/c1ccccc1)N1CCC(c2nc3ccccc3o2)CC1	nt	nt	2	nt	nt	nt
Cc1ccc(C(=O)N2CCN(C(=O)c3ccccc3)C2c2ccc(N(C)C)cc2)cc1 (stereo not drawn)	20%	-4	1	-7%	-20%	?
CC1CC(C)(C)NC(=S)N1CCCC(=O)Nc1ccc(F)cc1 (stereo not drawn)	13µM*	-2	-10	-26%	?	18µM*
Cn1c(N/N=C/c2cc3ccccc3nc2Cl)nc2ccccc21	1.1µM*	11	-5	3.3µM*	1.3µM*	2.6µM*
S=c1[nH]nc(Cc2ccc(Cl)cc2)n1-c1ccc2c(c1)OCCO2	2.8µM*	13	2	-28%	-21%	?
Cn1c(SCC(=O)NCC2CN(Cc3ccccc3)CCO2)nnc1-c1ccc(C(C)(C)C)cc1 (stereo not drawn)	nt	nt	-3	nt	nt	nt
C=CC(C)(C)c1c(O)c(CC=C(C)C)c(O)c2c(=O)c3ccc(O)c(O)c3oc12	nt	83	2	16µM*	nt	18µM*
C/C(=N\NC(=O)c1ccc(Cl)cc1)c1ccccn1	0.028µM*	-92*	-1	0.58µM*	?	0.52µM*
O=C(NCCN1C(=O)S/C(=C\c2ccc(F)cc2)C1=O)c1cccc(S(=O)(=O)N2CCOCC2)c1	14%[10 µM]	0	-4	23µM*	-6%	16µM*
CC(C)(C)OC(=O)NCCCCCc1nnc(SCc2c(F)cccc2Cl)o1	14%	0	1	-24%	-2%	21µM*
Cc1ccc(-c2cn(-c3ccccc3)c3[n+]2CCCS3)cc1	0%	-63*	-3	0.65µM*	11µM*	0.37µM*
O=c1c2ccccc2nc(-c2ccco2)n1/N=C/c1ccccc1O	6%	-16	4	-15%	-17%	?
SMILES	RORg inh	IL1B secr inh	LDHA block	TDP1 cell CPT	Gal4-VP16 FLuc	DT40 TDP1 no CPT
COc1ccc(CCNC(=O)CSc2ccc(-c3ccccn3)nn2)cc1OC	nt	nt	9	nt	nt	nt
Cc1ccc([N+](=O)[O-])cc1NC(=O)Nc1ccc(S(N)(=O)=O)cc1	7%	-15	-1	3%	1%	-20%
COc1ccc(C)cc1N(C(=O)c1ccccc1)c1nc2ccccc2s1	-27%	-3	-4	-28%	4%	?
S=C(NCc1ccc2c(c1)OCO2)NC1CCN(Cc2ccccc2)CC1	?	?	-4	?	?	?
COc1ccc(N2CCN(C(=O)c3cc4c(s3)CCCCC4)CC2)cc1	nt	36	4	21µM*	nt	?
Cc1ccccc1CN1C(=O)C(O)(c2c[nH]c3ccccc23)c2cc(Cl)ccc21 (stereo not drawn)	nt	nt	2	16µM*	nt	18µM*
COC(=O)[C@]12CCCCC=C1N(CCc1ccc(OC)c(OC)c1)C(=O)[C@H](CC(=O)NCCC(C)C)C2	nt	?	4	?	nt	?
Cc1ccc(S(=O)(=O)N(C)C)cc1NC(=O)C(C)N(C)CCOc1ccc(Cl)cc1 (stereo not drawn)	?	-7	-5	?	?	29µM*
